Compounds with a hit are over-represented: about 7.5% of the library has one in this group of screens.
Rab9 promoter act: activates the Rab9 promoter. Potency, µM (titrated, usually from 9.22 µM), for inactives: at the top dose activation, negative = inhibition, usual class: activators. Huh7 Rab9 promoter-luciferase reporter, luminescence, 24 h. hit rate 2.8% among 320,000; further: % of control where 0% means no effect; nearly all actives have a fitted effect of over 60% in size
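Steps: seed 1500 Huh7 Rab9-luc cells per well, rest 2 h at 37 °C; add compound in DMSO; incubate 24 h; add luciferase reagent, 10 min ambient; read luminescence.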
FLuc counter: counter-screen for miR-21 project: firefly luciferase inhibitors or activators; P08659; AID 588342; hit rate 6.9% among 360,000; Potency, µM (top dose mostly 57.5 µM), for the others: top-dose activity change, negative = inhibition, hits mostly inhibitors; purified FLuc, Km substrates, luminescence inhibition;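 further: plate controls were vehicle for no effect and reference inhibitor for full effect; nearly all actives have a fitted effect of over 55% in size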
Target sequence (P08659 whole entry, looked up): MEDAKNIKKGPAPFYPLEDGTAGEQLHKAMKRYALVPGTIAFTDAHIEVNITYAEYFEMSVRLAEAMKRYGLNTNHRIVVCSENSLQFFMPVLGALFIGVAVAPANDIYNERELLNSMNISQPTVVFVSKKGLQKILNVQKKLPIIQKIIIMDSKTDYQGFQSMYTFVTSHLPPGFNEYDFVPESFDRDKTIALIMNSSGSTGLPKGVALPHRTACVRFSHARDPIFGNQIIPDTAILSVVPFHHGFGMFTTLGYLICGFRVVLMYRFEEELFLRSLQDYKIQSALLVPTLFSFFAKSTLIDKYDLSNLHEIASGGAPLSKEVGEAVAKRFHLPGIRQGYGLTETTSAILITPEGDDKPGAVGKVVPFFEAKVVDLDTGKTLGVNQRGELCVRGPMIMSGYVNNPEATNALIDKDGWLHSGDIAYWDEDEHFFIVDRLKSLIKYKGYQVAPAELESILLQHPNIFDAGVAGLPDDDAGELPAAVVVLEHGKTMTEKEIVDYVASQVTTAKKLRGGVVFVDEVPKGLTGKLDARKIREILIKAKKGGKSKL
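Purified P. pyralis luciferase (10nM final) with 10uM D-luciferin and 10uM ATP (Km levels) in 50mM Tris acetate pH 7.5, 10mM Mg acetate, 0.01% Tween-20, 0.05% BSA; qHTS 6-point titration, ~60 µM downward; luminescence read.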
ELG1 genotox: genotoxicity induction in ELG1-luciferase HEK293T cells. HEK293T ELG1-luciferase reporter, luminescence, 16 h. Potency, µM (doses to about 46 µM), for inactives: top-dose activity change, positive = activation, usual class: activators. hit rate 1.3% among 330,000. AID 504466; further: % of control where 0% means no effect; nearly all actives have a fitted effect of over 60% in size
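16 hr compound incubation (37 °C, 5% CO2) of HEK293T cells carrying luciferase-tagged ELG1; luciferase then measured by ONE-Glo luminescence after 30 min at RT.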
SMN2 splice enh: increases expression of the SMN2 splice variant. HEK293 SMN2-luciferase splicing reporter, luminescence, 30-36 h. hit rate 2.8% among 210,000. Potency, µM (highest dose often 46.1 µM), inactives show top-dose activity change, positive = activation, usual class: activators; further: % of control where 0% means no effect; nearly all actives have a fitted effect of over 55% in size
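HEK293 cells carry an SMN2 […]–luciferase reporter in which exon 7 inclusion puts luciferase in frame. Cells were plated 10-12 h before compound addition, then incubated 30-36 h at 37C. ONE-Glo luminescence was read; sodium butyrate at 4.5 mM final served as control.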
NPC1 promoter act: NPC1 promoter activation; Potency, µM (series often up to 9.22 µM), for inactives: at the top dose activation, most hits filed as activators; AID 485313; hit rate 2.4% among 320,000; Huh7 NPC1 promoter luciferase reporter, 24 h; further: % of control where 0% means no effect; nearly all actives have a fitted effect of over 60% in size
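Huh7 reporter cells (NPC1 promoter driving luciferase) are dosed with compound for 24 h at 37 °C, 5% CO2; luciferase detection reagent is then added and luminescence measured after 10 min at ambient temperature.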
Luc counter: counter-screen: inhibitors of Kinase-Glo firefly luciferase | Q27757 | Kinase-Glo luciferase, ATP luminescence, 8 min | Potency, µM (highest dose often 38.3 µM), for inactives: at the top dose activity change, negative = inhibition, most hits filed as inhibitors | hit rate 0.28% among 200,000; further: on the % scale 0 is the no-effect control and ±100 the full control effect; nearly all actives have a fitted effect of over 60% in size
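Inhibition of Kinase-Glo luciferase light generation was assessed at 10 uM ATP in pH 7.2 imidazole buffer, with luminescence measured after eight minutes at ambient temperature.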
The depositor's hits bear a star; ? = inconclusive; . = no result shown; [ ] = another dose, or the depositor's remark. The call rests on the fitted dose curve; in most records, active means well fitted curve in the direction sought with a large enough effect; inconclusive means small, poorly fitted or top-dose-only effect, or another doubt; inactive means no such curve, though single readings can be large; an effect the other way counts as inactive or inconclusive. Potency means the concentration at half of the fitted maximal effect.

SMILES | Rab9 promoter act | FLuc counter | ELG1 genotox | SMN2 splice enh | NPC1 promoter act | Luc counter
CCOC(=O)c1sc2nc3c(SCCC#N)cc(C(=O)c4cc(F)ccc4O)cn3c(=O)c2c1C | -8% | -1% | -5% | -40% | 0% | 2%
C/C=C\C=C/C(=O)Nc1cccc(C2=NOC3(C2)C[C@H](C(N)=O)N(C(=O)Cc2ccc([N+](=O)[O-])cc2)C3)c1 (stereo partly drawn) | 1% | 21µM* | 8% | . | -1% | .
COc1ccc(NC(=S)Nc2ccc(N)c([N+](=O)[O-])c2)cc1 | 12% | ? | ? | 16µM* | 9% | -4%
O=C(CSc1nnc2ccc3ccccc3n12)Nc1ccccc1Cl | . | 17µM* | . | . | . | .
Cc1cc(C)c(C#N)c(SCC(=O)Nc2cc(C)on2)n1 | . | . | 18µM* | . | . | .
O=C(Oc1ccc(C(=S)N2CCOCC2)cc1)c1ccc(Br)cc1 | -1% | 0% | 1% | 21% | -1% | -1%
O=C(Nc1ccc(F)cc1)NC1CCCCC1 | ? | ? | ? | 3% | ? | -11%
COc1ccc(/C(O)=C/c2nc3ccccc3n(-c3ccccc3)c2=O)cc1 | 26% | 7.6µM* | 21% | -26% | -3% | -3%
O=C(/C=C/Nc1cccc(C(F)(F)F)c1)c1ccco1 | ? | 11µM* | ? | ? | 21% | -7%
Cc1ccc(-c2nc3sc(C(N)=O)c(N)c3c3c2CCCC3)cc1 | -6% | 0% | -6% | 10% | -6% | 0%
O=C(Nc1ccc2c(c1)CCCN2C(=O)c1cccs1)c1ccccc1Cl | . | -18% | . | . | . | .
COc1cccc(NC(=O)CNC(=O)c2ccc(OC)c(OC)c2)c1 | -4% | -1% | 0% | 1% | 9% | -3%
c1ccc(-c2cn3nc4c(nc3n2)CCCC4)cc1 | 0.13µM* | 0.3µM* | 0.13µM* | 0.5µM* | 0.11µM* | 14µM*
Cc1ccc(/C=C/C(=O)Nc2ccncc2)o1 | 2% | 17µM* | 3% | 2% | 4% | -3%
O=C(Nc1ccc(Br)cc1F)c1ccc2nsnc2c1 | 3.5µM* | ? | 10µM* | . | 1.6µM* | .
CC(C)(C)C1CCc2c(sc3c2C(=O)NC(c2ccco2)N3)C1 (stereo not drawn) | 2.5µM* | 3µM* | 13% | 13µM* | ? | 1%
CC(=O)NCCc1nc2cc(NC(=O)c3cccs3)ccc2n1C | 4.5µM* | ? | -13% | . | ? | -6%
Cc1ccc(-c2nc3cc(N)ccc3o2)cc1Br | 1.8µM* | 1.9µM* | 2.9µM* | . | 1.3µM* | .
CCOC(=O)c1[nH]c(C)c(CCC(=O)Nc2ccccc2OCC)c1C | . | -8% | . | . | . | .
Cc1ccc(CSc2n[nH]c(N)n2)cc1 | -1% | 2% | 2% | . | 0% | -4%
O=C(Nc1ccc(Cl)cc1)c1csc(Cc2ccccc2)n1 | ? | 5.4µM* | ? | ? | 22% | 2%
COc1cc2ccccc2cc1C(=O)Nc1cccc(-c2nc3cc(C)c(C)cc3o2)c1C | . | ? | . | -4% | . | .
O=C(O)c1c2c(nc3ccccc13)/C(=C/c1ccc(O)cc1)CC2 | ? | 0.54µM* | -4% | -53% | ? | -6%
COc1ccc(C2=NN(C(=O)CN3CCOCC3)C(c3nc4ccccc4[nH]3)C2)cc1 (stereo not drawn) | ? | 15µM* | ? | ? | 11% | -2%
CN1C(=O)/C(=C/c2ccc(C(F)(F)F)cc2)Sc2ccc(C(=O)N3CCN(c4ccccn4)CC3)cc21 | -6% | 8.5µM* | -12% | . | -6% | .
SMILES | Rab9 promoter act | FLuc counter | ELG1 genotox | SMN2 splice enh | NPC1 promoter act | Luc counter
Cc1cc(/C=C2/NC(=S)NC2=O)c(C)n1-c1cccnc1 | ? | 5.4µM* | 21% | ? | 24% | -24%
O=C(COC(=O)CSc1ccc2ccccc2c1Br)NC1CC1 | 4% | ? | 3% | 10% | -3% | 0%
O/N=C/c1ccn(-c2ccc(Br)cc2)c1 | 14% | 24µM* | -1% | 10% | 25% | 0%
O=C(Nc1ccccc1F)c1ccc(O)c2ncccc12 | -39% | -1% | . | . | -38% | .
CC1CCc2sc(C(=O)OCC(=O)NCc3ccccc3)cc2C1 (stereo not drawn) | -1% | 7% | 10% | . | -1% | .
Cc1ccc(C)c(NS(=O)(=O)c2ccc3c(c2)n(C)c(=O)n3C)c1 | . | 3% | . | . | . | .
N#Cc1ccccc1OCCN1C(=O)c2ccccc2C1=O | 29% | ? | 13µM* | . | 26% | -8%
Cc1ccc(CCNC(=O)C2CCC(=O)N(Cc3ccccc3F)C2)o1 (stereo not drawn) | ? | ? | 18µM* | . | ? | .
COc1cc(NC(=O)c2cccs2)ccc1NC(=O)c1ccco1 | ? | ? | 18µM* | 11µM* | 30% | -2%
CCCC(=O)Nc1nnc(S(=O)(=O)N(C)Cc2ccc(Cl)cc2)s1 | . | 1% | . | . | . | .
Cc1ccccc1CNC(=O)CN1C(=O)CCCc2ccccc21 | . | -3% | . | . | . | .
CCc1nnc(NC(=O)c2sc3nc4c(cc3c2N)CCCCC4)s1 | 1.6µM* | 1.7µM* | ? | 8.9µM* | 2.2µM* | -1%
C[C@@](N)(C(=O)O)[C@@H]1C[C@@H]1C(=O)O | . | . | . | -10% | . | .
COc1ccc(/C=N/c2c(-c3ccc(OC)cc3)nc3n2CCS3)cc1 | 18% | 1.9µM* | 2% | 9% | -4% | -3%
C=CCn1c(O)c2ccc(C(=O)N=NC(=O)c3ccc(F)cc3)cc2c1O | -1% | -14% | 2% | . | 2% | .
c1cncc(-c2nc(-c3ccco3)cs2)c1 | 22% | ? | 29% | ? | 18% | -4%
Cc1ccc(-c2c(C(=O)N3CCN(c4cccc(C)c4C)CC3)oc(=O)c3ccccc23)cc1 | . | -1% | . | 8% | . | .
CCN(CC)CCn1c2ccccc2c2nc(C)sc21 | -3% | -2% | 0% | ? | 0% | -1%
CC(C)Oc1ccc(C(=O)Nc2ccc(S(=O)(=O)N3CCN(C)CC3)cc2)cc1 | 5% | -12% | -5% | . | -2% | .
Cc1cc(C)nc(Nc2ccc(N3CCCC3)cc2)n1 | 26% | 19µM* | ? | 13% | 20% | 1%
C/C(=N\Nc1ccccn1)c1ccc(N2CCOCC2)cc1 | 2.2µM* | 13µM* | ? | 14µM* | ? | 1%
O=C(Cn1c(=O)oc2ccccc21)NCc1cccc(Cl)c1 | . | 1% | . | 12% | . | .

Source: PubChem BioAssay (National Center for Advancing Translational Sciences (NCATS))
